High-throughput results from PubChem BioAssay.
GSTO1 counter: GSTO1 inhibition, counter-screen for RBBP9 inhibitors. actives 1.1% (n = 300,000). inhibition, % at 5.96 µM. recombinant GSTO1, activity-based probe fluorescence polarization. AID 1974. P78417;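 active means inhibition above the campaign mean inhibition plus 3 SD, cut at about 35% in these data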;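 further: 0% = GSTO1-1 with DMSO and 100% = wells lacking GSTO1-1 enzyme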
PAD4 inh: blocks human protein arginine deiminase 4. Q9UM07. recombinant PAD4, RCA probe fluorescence polarization. inhibition, % at 6.36 µM. actives 0.41% (n = 330,000);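 active means percent inhibition above a cutoff equal to the mean of all tested compounds plus 3 SD, cut at about 15% in these data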;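 further: 0% = PAD4 with RCA probe and DMSO and 100% = probe without PAD4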
Target sequence (Q9UM07 whole entry, looked up): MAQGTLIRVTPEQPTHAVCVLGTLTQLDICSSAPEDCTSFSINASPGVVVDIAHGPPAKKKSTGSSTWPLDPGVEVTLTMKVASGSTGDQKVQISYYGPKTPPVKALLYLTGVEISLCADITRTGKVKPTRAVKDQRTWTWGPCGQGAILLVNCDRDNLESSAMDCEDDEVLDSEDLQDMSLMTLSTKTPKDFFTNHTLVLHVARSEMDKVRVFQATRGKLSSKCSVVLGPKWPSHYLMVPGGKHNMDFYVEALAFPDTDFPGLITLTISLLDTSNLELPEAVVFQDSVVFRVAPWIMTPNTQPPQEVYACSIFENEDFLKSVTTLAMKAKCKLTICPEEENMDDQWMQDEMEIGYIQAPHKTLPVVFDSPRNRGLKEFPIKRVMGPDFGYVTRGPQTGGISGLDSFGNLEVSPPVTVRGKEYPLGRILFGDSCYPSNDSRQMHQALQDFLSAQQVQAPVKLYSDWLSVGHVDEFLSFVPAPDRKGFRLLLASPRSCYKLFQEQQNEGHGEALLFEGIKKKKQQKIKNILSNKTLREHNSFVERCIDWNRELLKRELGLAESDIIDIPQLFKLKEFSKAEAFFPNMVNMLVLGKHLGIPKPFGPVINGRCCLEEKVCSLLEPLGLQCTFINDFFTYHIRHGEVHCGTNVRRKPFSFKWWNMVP
PME-1 primary: blocks human protein phosphatase methylesterase 1 | recombinant PME-1, FP-Rh probe fluorescence polarization | inhibition, % at 5.9 µM | actives 0.53% (n = 320,000);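 active means inhibition above the campaign mean of all compounds plus 3 SD, cut at about 26% in these data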;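 further: competitive labeling of PME-1 active site by serine hydrolase directed probe; 0% = PME-1 with DMSO and 100% = wells lacking PME-1 enzyme; inhibitors block probe labeling so polarization falls and inhibition rises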
LYPLA1 inh: counter-screen for PME1 inhibitors: inhibitors of human LYPLA1. O75608. recombinant LYPLA1, FP-Rh probe fluorescence polarization. inhibition, % at 5.9 µM. actives 0.16% (n = 320,000). AID 2174;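 active means inhibition above the mean of all tested compounds plus 3 SD, set per campaign, cut at about 14% in these data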;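 further: inhibitors block serine hydrolase probe labeling of LYPLA1 so polarization falls; 0% = enzyme with DMSO and 100% = wells lacking LYPLA1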
Fam108B inh: blocks mouse Fam108B hydrolase in RBBP9 counter-screen | inhibition, % at 9.51 µM | actives 0.33% (n = 300,000) | recombinant Fam108B, FP-Rh probe fluorescence polarization;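 active means inhibition above the screen mean inhibition plus 3 SD, computed separately per campaign, cut at about 18% in these data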;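 further: inhibitors lower polarization as less probe binds the enzyme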
LYPLA2 counter: counter-screen for PME1 inhibitors: inhibitors of human LYPLA2; O95372; inhibition, % at 5.9 µM; recombinant LYPLA2, FP-Rh probe fluorescence polarization; actives 0.38% (n = 320,000);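 active means inhibition above the screen-wide mean plus 3 SD, limit set per campaign, cut at about 26% in these data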;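 further: 0% = LYPLA2 with DMSO and 100% = wells lacking LYPLA2 enzyme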
GSTO1 inh conf: GSTO1 (human) inhibition, confirmation. shares compounds with GSTO1 counter. recombinant GSTO1, probe fluorescence polarization. inhibition, % at 5.96 µM. actives 54% (n = 2,400). AID 2176;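 active means inhibition above the primary screen's cutoff, its mean inhibition plus 3 SD, cut at about 35% in these data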;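 further: loss of polarization as inhibitors block binding of rhodamine sulfonate ester activity probe; 0% = GSTO1 with DMSO and 100% = wells lacking GSTO1 enzyme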
GSTO1 recomb ABPP: GSTO1 (human) inhibition by gel ABPP. inhibition, % at 1 µM. shares compounds with GSTO1 counter. actives 30% (n = 130). AID 463110. recombinant GSTO1, gel ABPP SE-Rh probe fluorescence;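 active means inhibition of the enzyme GSTO1 above about 75%, limit read from the data; inactive means inhibition below that limit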
Numbers without * were called inactive; . = not tested or not shown. Compounds with a hit are over-represented: about 1.8% of the library has one in this group of screens.

SMILES	GSTO1 counter	PAD4 inh	PME-1 primary	LYPLA1 inh	Fam108B inh	LYPLA2 counter	GSTO1 inh conf	others
COc1ccc(S(=O)(=O)Nc2c(O)ccc3ccccc23)cc1OC	44.8*	-17.1	-5.3	-4.3	-3.2	-5.5	7.6
COc1ccc2c(c1)CCN(C(=O)CCl)C2C1C(=O)CCCC1=O (stereo unspecified)	40.2*	0.7	2.5	-1.7	3.5	-5.1	80.9*	GSTO1 recomb ABPP=35.0
COC(=O)c1ccc(N=CC2=C(O)CC(c3ccccc3)CC2=O)cc1 (stereo unspecified)	7.1	0.9	1.1	-0.7	4.3	0.9	.
O=C(NNC(=O)c1ccccc1O)c1ccc(NS(=O)(=O)c2ccc(F)cc2)cc1	47.5*	-1.9	-20.9	-4.5	0.1	-1.9	-0.7
O=C1CC(c2ccc(O)c(O)c2)Oc2cc(O)cc(O)c21 (stereo unspecified)	43.3*	-4.1	-5.5	-7.2	-6.8	1.2	15.9
CCc1cc[n+](-c2nc3ccccc3nc2C(=C=[N-])C#N)cc1	62.8*	-0.4	5.7	-0.2	2.9	6.2	32.5
CCCC[n+]1ccn(C2=C([O-])c3ccccc3C(=O)/C2=N\S(=O)(=O)c2ccc(Cl)cc2)c1	75.3*	-8.0	1.1	1.1	5.2	8.0	70.7*
CCOc1cc(CNc2ccc(N3CCCC3)cc2)cc(Cl)c1OC	69.8*	-3.4	8.0	0.8	12.0	-4.0	70.4*
O=C1C(=O)c2c(C(=O)c3ccccc3)coc2-c2ccccc21	31.6	-12.6	14.4	4.2	13.8	18.2	.
C=CCn1c(SCC(=O)c2ccc(O)c(O)c2)nnc1-c1ccccc1OC	40.9*	6.1	1.5	-1.7	1.6	-4.8	8.4
Cc1ccc(NC(=O)CC2OC(=O)c3ccccc32)cc1S(=O)(=O)N1CCOCC1 (stereo unspecified)	.	-5.0	2.1	-1.4	.	3.8	.
CCOC(=O)C1Nc2ccc(Br)cc2C2C=CCC12 (stereo unspecified)	16.0	-13.4	5.4	-5.6	11.6	-5.1	.
CNC(=O)C(=O)NCC1OCCCN1S(=O)(=O)c1ccc(F)cc1C (stereo unspecified)	4.6	1.5	-0.9	3.1	-2.6	10.4	.
CC1=NN(C(N)=S)C(=O)C1N=Nc1c(C)cc(C)cc1C (stereo unspecified)	-36.0	-4.1	-4.8	2.9	1.6	4.2	.
Cc1oc2cc(O)ccc2c(=O)c1-c1ccccc1	5.1	0.2	-1.7	1.3	0.6	5.2	.
CCOC(=O)NC1(Nc2cccc(Cl)c2)Oc2ccccc2O1	56.0*	-0.4	-1.7	-1.1	1.8	2.0	3.9
Cc1ccc(C(NC(=O)N2CCOCC2)C(Cl)Cl)cc1F (stereo unspecified)	1.3	-5.3	1.2	-0.3	2.2	9.0	.
CCOc1ccc(CNc2ccc(N3CCCC3)cc2)cc1	66.2*	-2.9	2.2	-0.1	1.9	4.0	55.4*
Cc1ccc(NC(=O)c2ccccc2OCC(=O)Nc2ccccc2F)cc1S(=O)(=O)N(C)C	.	-2.8	-72.4	-39.1	.	-70.8	.
Fc1ccc(NC(=S)Nc2cccc3cnccc23)cc1	14.8	-13.9	0.6	-0.2	6.1	2.2	.
Cc1ccc(-c2csc3ncn(CC#N)c(=O)c23)cc1C	39.1*	-4.6	1.2	-6.9	12.6	-6.4	30.0
N#Cc1c(NC(=S)NC(=O)c2ccccc2)sc2c1CCC2	0.9	3.8	-4.3	-3.1	0.4	0.6	.
CCOC(=O)Cn1c(=O)oc2cc(S(=O)(=O)Nc3ccc(N(CC)CC)cc3C)ccc21	67.6*	-0.8	0.2	-0.6	3.6	-2.2	61.6*
O=C(NCC1CCCO1)NC1(C(F)(F)F)Oc2ccccc2O1 (stereo unspecified)	52.3*	-4.0	2.1	1.4	4.5	4.5	4.9
COc1ccc(OC)c(/C=C2\SC(=S)N(C(C(=O)O)c3ccccc3)C2=O)c1 (stereo unspecified)	-3.3	-3.2	1.9	0.2	-0.3	-0.3	.
CCOC(=O)C1CCN(c2nc3ccccc3nc2C(C#N)C(=O)OC(C)COC)CC1 (stereo unspecified)	-0.4	2.2	-5.0	-1.2	5.2	-2.0	.
CC(=O)Oc1ccc(-c2cc3ccccc3oc2=O)cc1	2.0	0.4	1.1	0.8	3.0	5.0	.
C=CCn1c(SCC(=O)c2ccc(O)c(O)c2)nnc1-c1cccc(C)c1	.	0.4	0.7	2.0	.	0.8	.
